Data from PubChem BioAssay (EPA / NIEHS).
Activity calls are given as the source filed them. The calls were made as follows: active = hit-call score of the fitted dose curve at least 0.9, where 1 is the maximum; inactive = score below 0.9.

Assay: ATG_Oct_MLP_CIS: Attagene CIS-FACTORIAL HepG2 Assay for human Octamer-Binding Transcription Factor (Oct) (AID 2282993)
Details: HepG2 Attagene cis-factorial Oct reporter, mRNA; actives raise or lower the signal
Protocol: ATG_CIS is a cell-based, multiplexed-readout assay that uses HepG2, a human liver cell line, with measurements taken at 24 hours after chemical dosing in a 24-well plate.ATG_Oct_MLP_CIS is one of 52 assay component(s) measured or calculated from the ATG_CIS assay. It is designed to make measurements of mRNA induction, a form of inducible reporter, as detected with fluorescence intensity signals by Reverse transcription polymerase chain reaction (RT-PCR) and Capillary electrophoresis technology.Data from the assay component ATG_Oct_MLP_CIS was analyzed into 1 assay endpoint. This assay endpoint, ATG_Oct_MLP_CIS, was analyzed with bidirectional fitting relative to DMSO as the negative control and baseline of activity. Using a type of inducible reporter, measures of mRNA for gain or loss-of-signal activity can be used to understand the reporter gene at the transcription factor-level as they relate to the gene POU2F1. Furthermore, this assay endpoint can be referred to as a primary readout, because this assay has produced multiple assay endpoints where this one serves a reporter gene function. To generalize the intended target to other relatable targets, this assay endpoint is annotated to the dna binding intended target family, where the subfamily is POU domain protein.
Human liver HepG2 cells are transiently transfected with multiple reporter transcription units (MRTUs) in 6-well plates using FuGene 6 reagent (Roche; 3 ml FuGene/1 mg DNA). The MRTU constructs are regulated by a cis-regulating element (promoter). […] A major difference between the CIS and TRANS system is that in CIS activities of endogenous TFs are measured, whereas the TRANS assay evaluates changes in activities of exogenous, chimeric NR-Gal4 proteins. […] At the end of 24 hour incubation, total RNA was isolated using TriZol reagent (Invitrogen). The isolated RNA is then reverse-transcribed using oligo(dT) primer and Mo-MLV reverse transcriptase (Invitrogen) with DNAse I (Ambion) treatment for 30 min. The one-tenth of the produced cDNA was amplified by PCR using Taq DNA polymerase (Invitrogen) and two reporter sequence-specific primers. The PCR products were fluorescently labeled by primer extension with 6-arboxyfluorescein (6-FAM) 5'-labeled reporter sequence-specific primer (2 min at 95 C, 20 s at 68 C and 10 min at 72 C) and these products were digested with 5U of HpaI (New England Biolabs) for 2h at 37 C. The fragments were purified using Qiaquick PCR columns (Qiagen), analyzed on an ABI 3130xL genetic analyzer (Applied Biosystems) with peak positions identified by using a set of X-rhodamine (ROX)-labeled MapMarker1000 molecular weight standards (BioVentures). The raw capillary electrophoresis data was processed using Attagraph software (Attagene).
With `CCNc1nc(Cl)nc(NC(C)(C)C)n1` the outcome was “inactive”.
For `O=NN1CCCC1`, the outcome was “inactive”.
For `O=C(O)C(F)(F)OC(F)(F)C(F)(F)OC(F)(F)C(=O)O`, the outcome was “inactive”.
In the case of `ClC(Cl)c1ccccc1`, the outcome is reported as “inactive”.
In the case of `Cc1ccc([N+](=O)[O-])cc1C`, the outcome is reported as “inactive”.
For `CCC1(c2ccccc2)C(=O)N=C(O)NC1=O` (stereo not given), the outcome was “inactive”.
In the case of `OCC1CO1` (stereo not given), the outcome is reported as “inactive”.
For `FC(F)(F)c1ccc(Cl)cc1`, the outcome was “inactive”.
In the case of `Nc1ccc2ccccc2c1`, the outcome is reported as “inactive”.
In the case of `O=[N+]([O-])c1ccccc1`, the outcome is reported as “inactive”.
In the case of `NC(=O)C(F)(F)C(F)(F)F`, the outcome is reported as “inactive”.
For `Cc1ccc2c(c1N)C(=O)c1ccccc1C2=O`, the outcome was “inactive”.
In the case of `CC(C)(C)c1ccccc1OP(=O)(Oc1ccccc1)Oc1ccccc1`, the outcome is reported as “inactive”.
For `CC(C)Nc1ccc(Nc2ccccc2)cc1`, the outcome was “inactive”.
In the case of `CCC(C)(C)c1ccc(O)cc1`, the outcome is reported as “inactive”.
For `Oc1ccc(I)cc1`, the outcome was “inactive”.
In the case of `O=P1(N(CCCl)CCCl)NCCCO1` (stereo not given), the outcome is reported as “inactive”.
With `CCCCOCC1CO1` (stereo not given) the outcome was “inactive”.
With `C/C(=N\NC(=O)Nc1cc(F)cc(F)c1)c1ncccc1C(=O)O` the outcome was “inactive”.
For `Nc1ccc(Sc2ccc(N)cc2)cc1`, the outcome was “inactive”.
With `O=P(Oc1ccccc1)(Oc1ccccc1)Oc1ccccc1` the AC50 was 25.2 µM (active).
In the case of `CCCCC(CC)COP(=O)(Oc1ccccc1)Oc1ccccc1` (stereo not given), the AC50 is reported as 87.1 µM (active).
With `CCOP(=S)(OCC)SCSc1ccc(Cl)cc1` the outcome was “inactive”.
For `CCOP(=S)(S)OCC`, the outcome was “inactive”.
With `C=CC(=O)OCC(F)(F)C(F)F` the outcome was “inactive”.
In the case of `O=[N+]([O-])c1ccc(Cl)c(Cl)c1`, the outcome is reported as “inactive”.
With `Cc1ccc(C(=O)Cl)cc1` the outcome was “inactive”.
For `[N-]=[N+]=[N-]`, the outcome was “inactive”.
In the case of `O=C(O)C(F)(F)OC(F)(F)C(F)(F)OC(F)(F)F`, the outcome is reported as “inactive”.
For `O=C(O)C=CC(F)(C(F)(F)F)C(F)(F)F`, the outcome was “inactive”.
In the case of `CC(Cc1ccc(OCC(=O)O)cc1)NCC(O)c1csc(C(F)(F)F)n1` (stereo not given), the outcome is reported as “inactive”.
With `N#C/C=C/c1ccccc1` the outcome was “inactive”.
In the case of `Nc1ccc([N+](=O)[O-])cc1Cl`, the outcome is reported as “inactive”.
For `c1ccc2c(c1)Nc1ccccc1S2`, the outcome was “inactive”.
In the case of `CC(C)(C)c1ccc(O)cc1`, the AC50 is reported as 166 µM (active).
With `CCCCc1ccccc1` the outcome was “inactive”.
For `Nc1ccc(Cl)cc1`, the outcome was “inactive”.
For `ClC1=C(Cl)C2(Cl)C3C(Cl)C(Cl)CC3C1(Cl)C2(Cl)Cl` (stereo not given), the outcome was “inactive”.
With `CCCCC(CC)COC(=O)c1c(Br)c(Br)c(Br)c(Br)c1C(=O)OCC(CC)CCCC` (stereo not given) the outcome was “inactive”.
In the case of `COCCOCCO`, the outcome is reported as “inactive”.
